AmpC inh detg – blocks E. coli AmpC beta-lactamase in detergent assay | AmpC hydrolysis of nitrocefin, absorbance 480 nm, 0.01% Triton | Potency, µM (top dose mostly 114 µM), for the others: at the highest dose activity change, negative = inhibition, usual class: inhibitors | actives 0.041% (n = 370,000) | AID 485294;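 note: 0% = no-compound wells and -100% = no-enzyme wells; nearly all actives have a fitted effect of over 25% in size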
Target sequence (P00811 whole entry, looked up): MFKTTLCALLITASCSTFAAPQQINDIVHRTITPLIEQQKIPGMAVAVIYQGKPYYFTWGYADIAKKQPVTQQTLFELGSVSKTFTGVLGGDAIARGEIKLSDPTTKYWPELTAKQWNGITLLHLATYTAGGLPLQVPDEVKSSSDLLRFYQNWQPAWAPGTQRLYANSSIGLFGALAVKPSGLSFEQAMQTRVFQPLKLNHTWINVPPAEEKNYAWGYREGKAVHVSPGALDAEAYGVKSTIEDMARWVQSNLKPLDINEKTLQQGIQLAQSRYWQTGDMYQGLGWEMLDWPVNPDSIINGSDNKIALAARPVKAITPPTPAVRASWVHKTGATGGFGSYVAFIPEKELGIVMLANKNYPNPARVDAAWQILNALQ
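20 mM phosphate pH 7.0 + 0.01% (detergent screen) or 0.0001% Triton X-100; 5.3 nM AmpC reagent; cpd preinc 15 min RT; nitrocefin (800 uM stock) to start; A480 q20 s × 4 min; Activity was normalised to no-enzyme and no-compound control wells.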
TbPYK inhibitor – inhibitors of Trypanosoma brucei pyruvate kinase; actives 0.12% (n = 410,000); Q57TT1; AID 624173; Potency, µM (top dose mostly 76.8 µM), inactives show at the top dose activity, negative = inhibition, hits mostly inhibitors; TbPYK enzyme, Kinase-Glo Plus ATP luminescence, 45 min; note: nearly all actives have a fitted effect of over 50% in size
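Glycolytic pyruvate kinase of T. brucei was incubated with substrate, test compound and 130 uM ADP for 45 minutes at room temperature. Luminescent Kinase-Glo Plus signal was measured after 10 minutes.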
RE007 growth inh – less growth of the S. pombe RE007 Vpr strain | S. pombe RE007 Vpr strain, BacTiter-Glo ATP luminescence, 24 h | Potency, µM (top dose mostly 92.2 µM), for inactives: at the highest dose activity change, negative = less growth, actives largely listed as inhibitors | actives 0.21% (n = 360,000); active = well fitted falling curve with a large enough effect; inconclusive = small, poorly fitted or top-dose-only effect; inactive = no such curve, though single readings can be large or run the other way; note: nearly all actives have a fitted effect of over 50% in size
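Fission yeast RE007 carrying one integrated HIV-1 vpr copy, seeded at OD 0.01 in PMG+AL medium with 23 nL pinned compound. Grown 24 h at 30 degrees; viability read by BacTiter-Glo luminescence after 5 min.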
LmPK inhibitor – inhibitors of Leishmania mexicana pyruvate kinase. AID 1721. actives 0.37% (n = 290,000). Potency, µM (doses to about 57.5 µM), without a hit: at the top dose activity change, negative = inhibition, actives largely listed as inhibitors. Q27686. purified LmPK, Kinase-Glo ATP luminescence, 1 h
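Purified LmPK (0.1 nM) converted ADP (0.1 mM) to ATP with PEP (0.5 mM) in imidazole buffer pH 7.2 with KCl and MgCl2, 1 h at room temperature. ATP was read by Kinase-Glo luminescence; data normalized to uninhibited and no-enzyme controls.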
FBPA Giardia inh – inhibitors of Giardia lamblia fructose-1,6-bisphosphate aldolase; actives 0.71% (n = 290,000); Potency, µM (highest dose often 59.6 µM), inactives show top-dose activity, negative = inhibition, actives largely listed as inhibitors; purified Giardia FBPA; A8B2U2; note: nearly all actives have a fitted effect of over 55% in size
Target sequence (A8B2U2 whole entry, looked up): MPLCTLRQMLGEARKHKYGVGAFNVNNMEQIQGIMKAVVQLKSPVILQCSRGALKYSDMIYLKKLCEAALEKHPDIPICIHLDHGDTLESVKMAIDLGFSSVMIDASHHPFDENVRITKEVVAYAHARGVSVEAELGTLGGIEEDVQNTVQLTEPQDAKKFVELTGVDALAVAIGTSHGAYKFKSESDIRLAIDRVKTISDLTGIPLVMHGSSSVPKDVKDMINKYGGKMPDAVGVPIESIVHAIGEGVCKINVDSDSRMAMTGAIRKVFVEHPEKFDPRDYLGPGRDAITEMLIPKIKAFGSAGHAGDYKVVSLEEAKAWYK
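40 nM FBPA preincubated 10 min at RT with compound (up to 57.5 uM final), then substrate plus GAPDH/TPI/NAD/arsenate coupling and diaphorase/resazurin added. Fluorescence read after 20 min at RT, 525/598 nm.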
AmpC no deterg – blocks E. coli AmpC beta-lactamase in detergent-free assay; P00811; AmpC nitrocefin hydrolysis, absorbance 480 nm, 0.0001% Triton; actives 0.52% (n = 330,000); Potency, µM (top dose mostly 57.1 µM), inactives show at the top dose activity change, negative = inhibition, most hits filed as inhibitors; AID 485341;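 note: plate controls were no compound for no effect and no enzyme for full effect; nearly all actives have a fitted effect of over 20% in size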
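AmpC (5.3 nM in the dispensed reagent) in 20 mM phosphate pH 7.0 with 0.01% (detergent screen) or 0.0001% Triton X-100 was preincubated with compounds for 15 min at room temperature. Nitrocefin was then added from an 800 uM solution, and hydrolysis was followed at 480 nm.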
Active calls of the source: *; ? = inconclusive; . = no result given; [ ] = remark or other dose. This is a sample that favours compounds with a hit; in the whole collection about 1.4% have one here. Unless noted, calls come from the whole dose curve; as a rule, active = well fitted curve in the direction sought with a large enough effect; inconclusive = small, poorly fitted or top-dose-only effect, or another doubt; inactive = no such curve, though single readings can be large; an effect the other way counts as inactive or inconclusive. Unless noted, % is set by controls: 0 for no effect and ±100 for the full control effect; potency is the fitted concentration of half-maximal effect.

SMILES	AmpC inh detg	TbPYK inhibitor	RE007 growth inh	LmPK inhibitor	FBPA Giardia inh	AmpC no deterg
Cc1ccc(C(=O)OCc2cc(=O)n3nc(-c4cccs4)sc3n2)cc1	18%	1%	.	.	.	.
CCOC(=O)c1cc2c(=O)n3ccccc3nc2n(CCCOC)c1=NC(=O)c1cc2ccccc2o1	6%	1%	.	.	.	.
Cc1sc2c3ccsc3ccc2[n+]1C	?	8.9µM*	-12%	-9%	?	83%
Cc1ccc(C)c(NC(=O)N2CCN(C(=O)c3nsc4ccccc34)CC2)c1	16%	-3%[15.4 µM]	.	.	.	.
N/C(=N\OC(=O)/C=C/c1ccccc1)c1ccccc1	-8%	-5%	-10%	14µM*	-1%	-24%
CCOC(=O)N1CCC(NC(=O)c2cnn(-c3ccc(C)cc3)c2C2CCN(C(=O)OC(C)(C)C)CC2)CC1	4%	4%[15.4 µM]	.	.	.	.
Cc1cc(NC(=O)Cc2ccccc2)nc2c1c(=O)oc1ccccc12	?	-9%	-4%	5%	2%	6.3µM*
O=C(O)Cc1ccc(C(=O)c2ccccc2)s1	-1%	-4%	10%	-22%	17%	-14%
Cc1cccc(CSc2cn(CC(=O)N3CCCCC3)c3ccccc23)c1	-7%	0%	.	.	.	.
Cc1ccc(C)c(Cn2c(C3CC(=O)N(c4ccccc4C)C3)nc3ccccc32)c1 (stereo not drawn)	-5%	4%	.	.	.	.
CCCc1cc(C(=O)Nc2cccnc2)no1	-4%	4%	-28%	11µM*	-1%	-3%
COc1ccc(C(=O)NCCc2sc(-c3cccc(F)c3)nc2C)cc1	-3%	0%	.	.	.	.
Nc1c2c(nc3ccccc13)N(C1CCCCC1)CC2	-8%	-3%	12%	-8%	?	-31%
O=C(Oc1c(-c2ccccc2Cl)oc2ccccc2c1=O)c1ccc(Cl)cc1	-6%	-1%	1%	1%	-4%	18µM*
S=c1[nH]nc(-c2ccc(Cl)cc2Cl)n1-c1ccc2c(c1)OCCO2	1%	6.3µM*	2%	?	1%	-43%
O=C(/C=C\Nc1ccc2c(c1)OCO2)c1cccs1	6%	?	?	11µM*	-8%	-15%
CCOC(=O)c1c(/N=C/c2ccc(O)cc2O)sc2c1CCC2	-8%	.	.	-7%	-10%	10µM*
NC(=O)c1c(NC(=O)CN2C(=O)CCC2=O)sc2c1CCCCC2	-2%	2%	-4%	-10%	-8%	32µM*
COc1ccc(NC(=O)Nc2ccccc2SC)cc1	-2%	-19%	-15%	10µM*	-12%	-29%
COc1cccc(N2CCN(C3CC(=O)N(c4ccc(C)c(Cl)c4)C3=O)CC2)c1 (stereo not drawn)	?	-4%	16%	1%	-2%	59%
Cc1cccc(CSc2cn(CC(=O)N3CCCC3)c3ccccc23)c1	-4%	-6%	.	.	.	.
Cc1noc(/C=C/c2cccs2)c1S(=O)(=O)N1CCC(C(=O)NCc2ccccc2Cl)CC1	-1%	2%	.	.	.	.
CCCNC(=O)c1nnsc1S(=O)c1ccc(Cl)cc1 (stereo not drawn)	-15%	-13%	3.5µM*	-4%	-23%	-45%
CCOC(=O)c1sc2nc(CSc3ccccc3)nc(N3CCC(C(N)=O)CC3)c2c1C	1%	1%	0%	-7%	-15%	121%
COc1cccc(C(=O)Nc2cccc(OCC(=O)O)c2)c1	0%	-19%	-11%	35µM*	2%	-10%
SMILES	AmpC inh detg	TbPYK inhibitor	RE007 growth inh	LmPK inhibitor	FBPA Giardia inh	AmpC no deterg
Cn1c(=O)c(C(=O)NNC(=O)c2ccccc2Cl)c(O)c2ccccc21	3%	-22%	-25%	-1%	-2%	-16%
O=C(O)CC(CNS(=O)(=O)c1ccccc1)c1ccccc1 (stereo not drawn)	?	1%	3%	-1%	2%	2.5µM*
COc1cc2cc(CNc3ccc(C)cc3)c(=O)n(CC(=O)Nc3ccc(F)cc3F)c2cc1OC	-2%	2%	.	.	.	.
O=C(NN=Cc1ccc(F)cc1)c1cccc(S(=O)(=O)N2CCCC2)c1	.	2%	0%	.	.	-22%
CCOc1ccc(-c2csc(NC(=O)C3CCCO3)n2)cc1 (stereo not drawn)	0%	4%	7%	-4%	-2%	8%
CCn1c(C)nc2cc(-c3nc4n(n3)Cc3ccccc3-4)ccc21	-4%	?	5.6µM*	16µM*	-9%	90%
Cc1cc(=O)n(CC(=O)O)c2ccccc12	5%	-1%	5%	1%	1%	-15%
Cc1ccc(N=C2NC(=O)/C(=C\c3ccco3)S2)cc1	-15%	-17%	?	3%	2%	-44%
COc1ccccc1C1Nc2cccc3cccc(c23)N1	-10%	-9%	7.1µM*	0%	?	-27%
COC(=O)C1(C(F)(F)F)N=C2Sc3ccccc3N2C(N2CCOCC2)=N1 (stereo not drawn)	-20%	5%	0%	0%	1%	0.32µM*
CNc1ccc(C(=O)c2ccccc2C(=O)O)cc1[N+](=O)[O-]	-3%	3%	1%	20%	6%	-12%
Cc1ccc(O)c(-c2[nH]ncc2C(=O)c2ccc(Cl)cc2)c1	1%	1%	16%	-3%	1%	-29%
Cc1ccccc1Cn1nc(C)c(NC(=O)c2noc3c2CCc2ccccc2-3)c1C	?	2%	7%	7%	-5%	4µM*
CC1=CCC2C(=O)N(c3ccccc3OC(=O)c3ccccc3F)C(=O)C2C1 (stereo not drawn)	-1%	7%	11%	-2%	-1%	10µM*
COc1ccccc1/C=N/NC(=O)CC(=O)NCc1ccccc1	3%	6%	-11%	1%	18µM*	-16%
CC(C)(C)c1ccc(O)c(N=Cc2cc3c(cc2[N+](=O)[O-])OCO3)c1	-19%	?	9%	1.6µM*	3%	-29%
CC1(C)CCC2=C(O1)c1ccccc1C(=O)C2=O	.	.	.	.	1.6µM*	.
Cc1c2c(c(O)c3c(O)cccc13)C(=O)O[C@H]2C1C(N(C)C)C(O)=C(C(N)=O)C(=O)[C@H]1O (stereo partly drawn)	.	.	.	.	10µM*	.
Cc1ccnc(NC(=O)C2CCC(CNc3c(N4CCCC4)c(=O)c3=O)CC2)c1 (stereo not drawn)	?	2%	-3%	5%	2%	2.2µM*
CN(C)N1C(N)=C(C#N)C(c2cccs2)C2=C1CC(C)(C)CC2=O (stereo not drawn)	0%	0%	17%	0%	18µM*	0%
CCc1nnc(N/N=C/c2c(Cl)cccc2Cl)n1N	-2%	4%	-13%	2%	?	82%
